Active and inactive are the calls of the source. Rule for the calls: active = hit-call score of the fitted dose curve at least 0.9, where 1 is the maximum; inactive = score below 0.9.
How the values were obtained:
[1] = read-out: Transforming growth factor beta 1 (TGFb1), TGFB1 (gene 7040); assay: BSK_KF3CT_TGFb1: BioMAP Diversity Plus: KF3CT Assay for Transforming growth factor beta 1 (TGFb1) Biomarker Activity (AID 2283072); details: primary human keratinocytes with fibroblasts; actives raise or lower the signal
In short: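 Signal changes in either direction, relative to DMSO, define activity here. TGF-b1 is read by ELISA from a human keratinocyte-fibroblast co-culture 24 h post-dose.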

[2] = read-out: C-C motif chemokine 2 (Homo sapiens) (UniProt P13500); assay: BSK_KF3CT_MCP1: BioMAP Diversity Plus: KF3CT Assay for Monocyte Chemoattractant Protein 1 (MCP1/CCL2) Biomarker Activity (AID 2283073); details: primary human keratinocytes with fibroblasts; actives raise or lower the signal
In short: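 ELISA readout of MCP-1 after 24 h chemical dosing of a human skin primary co-culture of keratinocytes and foreskin fibroblasts. Activity was fitted in both directions against DMSO.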

[3] = read-out: Matrix Metallopeptidase 9 (MMP9), MMP9 (gene 4318); assay: BSK_KF3CT_MMP9: BioMAP Diversity Plus: KF3CT Assay for Matrix Metallopeptidase 9 (MMP9) Biomarker Activity (AID 2283074); details: primary human keratinocytes with fibroblasts; actives raise or lower the signal
In short: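 Human keratinocyte and foreskin fibroblast co-culture exposed to chemicals for 24 h; MMP9 biomarker measured by ELISA, bidirectional fitting relative to DMSO; cytotoxicity tracked by SRB total protein staining in parallel cultures.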

[4] = read-out: urokinase plasminogen activator (uPA), PLAU (gene 5328); assay: BSK_KF3CT_uPA: BioMAP Diversity Plus: KF3CT Assay for urokinase plasminogen activator (uPA) Biomarker Activity (AID 2283075); details: primary human keratinocytes with fibroblasts; actives raise or lower the signal
In short: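 Primary human keratinocyte/foreskin fibroblast co-culture exposed to chemical; uPA measured by ELISA at 24 h. Bidirectional fit versus DMSO, with parallel SRB total-protein staining for cytotoxicity.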

CD40, CD40 (gene 958) [5] = assay: BSK_LPS_CD40: BioMAP Diversity Plus: LPS Assay for CD40 Biomarker Activity (AID 2283076); details: primary human HUVEC with PBMC; actives raise or lower the signal
In short: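 Cells were dosed, incubated 24 h, then assayed for CD40 by ELISA. Gain or loss of signal was analysed relative to DMSO controls. The culture paired human umbilical vein endothelium with peripheral blood mononuclear cells.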

[6] = read-out: E-selectin (Homo sapiens) (UniProt P16581); assay: BSK_LPS_Eselectin: BioMAP Diversity Plus: LPS Assay for Eselectin Biomarker Activity (AID 2283077); details: primary human HUVEC with PBMC; actives raise or lower the signal
In short: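 Primary human vascular co-culture (endothelium plus PBMC) was dosed with chemical, then E-selectin quantified by ELISA at 24 h. Endpoint values derive from bidirectional curve fitting relative to DMSO.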

[7] = read-out: Interleukin-8 (IL8), CXCL8 (gene 3576); assay: BSK_LPS_IL8: BioMAP Diversity Plus: LPS Assay for Interleukin-8 (IL8) Biomarker Activity (AID 2283078); details: primary human HUVEC with PBMC; actives raise or lower the signal
In short: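 Readout is IL-8 by ELISA, taken 24 h after compounds were added to LPS-stimulated endothelial/PBMC co-cultures. Both increases and decreases relative to DMSO control were scored through bidirectional fitting.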

[8] = BSK_LPS_SRB: Viability Assessment in the BioMAP Diversity Plus: LPS Assay (AID 2283079); details: primary human HUVEC with PBMC;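 note: total protein by sulforhodamine B absorbance as a cytotoxicity measure; measured one day after compound addition; fitted in both directions against DMSO so loss or gain of signal counts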
In short: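 Readout is SRB absorbance at 560 nm (0.1% stain, TCA-fixed parallel cultures) as a total-protein cytotoxicity measure. Cells: primary human umbilical vein endothelium plus peripheral blood mononuclear cells, 24 h after chemical exposure; DMSO served as baseline.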

[9] = read-out: Interleukin-1 alpha (IL1a), IL1A (gene 3552); assay: BSK_LPS_IL1a: BioMAP Diversity Plus: LPS Assay for Interleukin-1 alpha (IL1a) Biomarker Activity (AID 2283080); details: primary human HUVEC with PBMC; actives raise or lower the signal
In short: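 ELISA read-out of IL-1 alpha from a human primary vascular co-culture (endothelium plus PBMC) under LPS, sampled 24 hours post-dosing. Activity was fitted in both directions relative to DMSO controls.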

[10] = read-out: Monocyte Chemoattractant Protein-1 (MCP1), CCL2 (gene 6347); assay: BSK_LPS_MCP1: BioMAP Diversity Plus: LPS Assay for Monocyte Chemoattractant Protein-1 (MCP1) Biomarker Activity (AID 2283081); details: primary human HUVEC with PBMC; actives raise or lower the signal
In short: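 Human endothelial–PBMC co-cultures were dosed with chemical, then LPS-driven MCP-1 levels were quantified by ELISA at 24 h. Activity in either direction was fitted versus DMSO negative control.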

[11] = BSK_LPS_PGE2: BioMAP Diversity Plus: LPS Assay for Prostaglandin E2 (PGE2) Biomarker Activity (AID 2283082); details: primary human HUVEC with PBMC; actives raise or lower the signal
In short: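 Endpoint derived from bidirectional curve fitting versus DMSO of ELISA-measured PGE2 in LPS-stimulated human primary vascular co-culture (HUVEC with PBMC) harvested at 24 h.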

[12] = read-out: Macrophage colony-stimulating factor (MCSF), CSF1 (gene 1435); assay: BSK_LPS_MCSF: BioMAP Diversity Plus: LPS Assay for Macrophage colony-stimulating factor (MCSF) Biomarker Activity (AID 2283083); details: primary human HUVEC with PBMC; actives raise or lower the signal
In short: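 ELISA readout of M-CSF after 24 h compound exposure in a human endothelial/PBMC co-culture. Activity, in either direction, is fitted relative to DMSO vehicle.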

[13] = read-out: Tissue Factor, F3 (gene 2152); assay: BSK_LPS_TissueFactor: BioMAP Diversity Plus: LPS Assay for Tissue Factor Biomarker Activity (AID 2283084); details: primary human HUVEC with PBMC; actives raise or lower the signal
In short: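 ELISA signal for cell-surface Tissue Factor (CD142) was read 24 h after compound dosing of an LPS-stimulated human endothelial–PBMC primary co-culture. Gain or loss of signal was scored relative to DMSO.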

[14] = read-out: Tumor necrosis factor (Homo sapiens) (UniProt P01375); assay: BSK_LPS_TNFa: BioMAP Diversity Plus: LPS Assay for Tumour Necrosis Factor alpha (TNFa) Biomarker Activity (AID 2283085); details: primary human HUVEC with PBMC; actives raise or lower the signal
In short: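 Primary human vascular co-culture of HUVEC and PBMC; TNFa ELISA 24 h after treatment, analysed as increase or decrease relative to DMSO control.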

[15] = read-out: Vascular cell adhesion molecule 1 (VCAM1), VCAM1 (gene 7412); assay: BSK_LPS_VCAM1: BioMAP Diversity Plus: LPS Assay for Vascular cell adhesion molecule 1 (VCAM1) Biomarker Activity (AID 2283086); details: primary human HUVEC with PBMC; actives raise or lower the signal
In short: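 Primary human vascular co-culture (umbilical vein endothelium plus PBMC) stimulated with LPS received chemical; 24 h later VCAM-1 was read by ELISA. Overt cytotoxicity was assessed by sulforhodamine B staining of parallel cultures at the same time point.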

CD38, CD38 (gene 952) = assay: BSK_SAg_CD38: BioMAP Diversity Plus: SAg Assay for CD38 Biomarker Activity (AID 2283087); details: primary human HUVEC with PBMC; actives raise or lower the signal
In short: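 Fluorescence ELISA of cell-surface CD38 served as the read-out, with either increase or decrease fitted against DMSO controls. Cells were a human umbilical vein endothelium plus PBMC co-culture under SEB/TSST-1 stimulation, measured 24 h after dosing.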

CD40, CD40 (gene 958) [16] = assay: BSK_SAg_CD40: BioMAP Diversity Plus: SAg Assay for CD40 Biomarker Activity (AID 2283088); details: primary human HUVEC with PBMC; actives raise or lower the signal
In short: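 Compounds were dosed onto a human primary endothelial–PBMC co-culture, and after 24 h CD40 was quantified by ELISA using a fluorescence signal. Activity in either direction was fitted relative to DMSO.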

CD69, CD69 (gene 969) = assay: BSK_SAg_CD69: BioMAP Diversity Plus: SAg Assay for CD69 Biomarker Activity (AID 2283089); details: primary human HUVEC with PBMC; actives raise or lower the signal;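 for AC50: cell surface CD69 protein quantified by ELISA with fluorescence detection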
In short: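 Primary human vascular co-culture (umbilical vein endothelium with peripheral blood mononuclear cells) exposed to test chemical for 24 h. CD69 levels quantified by fluorescence ELISA; DMSO served as negative control for bidirectional fitting.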

[17] = read-out: Monocyte Chemoattractant Protein-1 (MCP1), CCL2 (gene 6347); assay: BSK_SAg_MCP1: BioMAP Diversity Plus: SAg Assay for Monocyte Chemoattractant Protein-1 (MCP1) Biomarker Activity (AID 2283090); details: primary human HUVEC with PBMC; actives raise or lower the signal
In short: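 MCP-1 levels in the endothelial–PBMC SAg co-culture were quantified by ELISA at 24 h post-dosing; both increases and decreases versus DMSO scored. Cytotoxicity monitored by SRB total protein in parallel cultures.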

[18] = read-out: E-selectin (Homo sapiens) (UniProt P16581); assay: BSK_SAg_Eselectin: BioMAP Diversity Plus: SAg Assay for Eselectin Biomarker Activity (AID 2283091); details: primary human HUVEC with PBMC; actives raise or lower the signal
In short: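 Co-culture: HUVEC + PBMC. Dose compound; 24 h. ELISA for E-selectin. Bidirectional fit vs DMSO.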

Measured: AC50

Sequence of Tumor necrosis factor (Homo sapiens) (P01375 whole entry, looked up): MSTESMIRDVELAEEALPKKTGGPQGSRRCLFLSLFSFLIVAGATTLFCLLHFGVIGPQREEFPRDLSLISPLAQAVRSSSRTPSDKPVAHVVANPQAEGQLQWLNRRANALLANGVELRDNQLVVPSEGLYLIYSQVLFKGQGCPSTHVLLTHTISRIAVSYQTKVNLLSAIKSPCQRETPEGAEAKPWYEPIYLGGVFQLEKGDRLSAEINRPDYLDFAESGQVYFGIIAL
Sequence of E-selectin (Homo sapiens) (P16581 whole entry, looked up): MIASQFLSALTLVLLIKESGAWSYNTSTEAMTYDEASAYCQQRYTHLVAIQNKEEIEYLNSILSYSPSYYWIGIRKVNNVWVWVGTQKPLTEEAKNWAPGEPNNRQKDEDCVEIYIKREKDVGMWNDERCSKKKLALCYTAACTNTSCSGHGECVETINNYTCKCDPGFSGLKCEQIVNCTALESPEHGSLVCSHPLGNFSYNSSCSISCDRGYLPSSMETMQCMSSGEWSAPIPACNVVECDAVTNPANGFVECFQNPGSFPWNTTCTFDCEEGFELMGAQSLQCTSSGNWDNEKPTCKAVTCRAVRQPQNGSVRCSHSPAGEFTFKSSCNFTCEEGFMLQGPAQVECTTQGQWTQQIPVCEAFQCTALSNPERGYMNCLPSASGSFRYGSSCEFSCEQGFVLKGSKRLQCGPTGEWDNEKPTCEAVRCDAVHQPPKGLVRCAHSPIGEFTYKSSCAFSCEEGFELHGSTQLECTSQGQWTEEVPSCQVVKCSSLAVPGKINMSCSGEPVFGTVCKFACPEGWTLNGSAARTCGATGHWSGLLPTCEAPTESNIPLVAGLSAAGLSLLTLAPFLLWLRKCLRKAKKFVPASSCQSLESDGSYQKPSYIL

CC(C)(COCC1CO1)COCC1CO1 (stereo not given)
active: CD69, CD69 (gene 969) 20 µM | [18] 20 µM
inactive: [1] | [2] | [3] | [4] | CD40, CD40 (gene 958) [5] | [6] | [7] | [8] | [9] | [10] | [11] | [12] | [13] | [14] | [15] | CD38, CD38 (gene 952) | CD40, CD40 (gene 958) [16] | [17]

Cc1cc(C)cc(C)c1
inactive: [1] | [2] | [3] | [4] | CD40, CD40 (gene 958) [5] | [6] | [7] | [8] | [9] | [10] | [11] | [12] | [13] | [14] | [15] | CD38, CD38 (gene 952) | CD40, CD40 (gene 958) [16] | CD69, CD69 (gene 969) | [17] | [18]

Nc1c(Oc2ccccc2)cc(O)c2c1C(=O)c1ccccc1C2=O
active: [13] 2.54 µM | CD38, CD38 (gene 952) 10 µM | CD40, CD40 (gene 958) [16] 7.45 µM | [17] 0.803 µM | [18] 0.795 µM
inactive: [1] | [2] | [3] | [4] | CD40, CD40 (gene 958) [5] | [6] | [7] | [8] | [9] | [10] | [11] | [12] | [14] | [15] | CD69, CD69 (gene 969)
